NR3A LBD binder: modulates the human NR3A ligand-binding domain | NR3A LBD differential scanning fluorimetry, Tm shift; 0% = protein alone, 100% = glycine-bound protein | Tm shift relative to glycine control, % at 25 µM | hit rate 2.5% among 340,000 | AID 1259313;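 active = melting temperature shift of at least 10% of the positive control shift, at one fixed dose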
NadD inh: NadD (S. aureus) enzyme inhibition; purified NadD enzyme, colorimetric absorbance read-out; inhibition, % at 20 µM; hit rate 0.78% among 360,000; in the data active = inhibition above about 26%
rCAG RNA binder: binds r(CAG) RNA repeats; r(CAG) RNA repeat, TO-PRO-1 dye displacement fluorescence; inhibition, % at 3 µM; hit rate 1.3% among 370,000;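 active = inhibition above the plate cutoff, the mean of all test compounds on that plate plus 3 SD, cut at about 35% in these data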;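 note: higher means more dye released from RNA so lower well fluorescence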
FAS-TE inh: blocks the thioesterase domain of human fatty acid synthase; AID 602261; recombinant FAS-TE, OMFH fluorogenic substrate, fluorescence endpoint; P49327; hit rate 0.67% among 360,000; inhibition, % at 15 µM;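 active = compounds whose normalised, plate-corrected inhibition of enzyme fluorescence in the single-dose primary screen is 50% or more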
FAS-TE conf: FAS thioesterase (human) inhibition, confirmation. shares compounds with FAS-TE inh. recombinant FAS-TE, OMFH fluorogenic substrate, fluorescence. inhibition, % at 15 µM. hit rate 45% among 2,300;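 active = compounds inhibiting the enzyme by at least 50% at 15 µM in any one of the replicates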
NadD conf: NadD (S. aureus) inhibition, single concentration confirmation | hit rate 13% among 2,000 | shares compounds with NadD inh | purified S. aureus NadD, colorimetric enzyme assay | inhibition, % at 20 µM; in the data active = inhibition mostly above about 42%, no sharp cut-off; inactive = mostly below about 42%
Each line names hits and unclear results; the compound was inactive in the other large screens (follow-up assays come after a bar, where shown). An excerpt weighted towards active compounds, which were near 4.3% of everything screened.

COC(=O)c1ccc2c(C3(c4c[nH]c5ccccc45)CCN(C(=O)OC(C)(C)C)CC3)c[nH]c2c1	none (no result: NR3A LBD binder, NadD inh, FAS-TE inh)
COc1ccc(-c2ccc(NC(=O)c3ccco3)cc2)nn1	none (no result: NR3A LBD binder)
Cc1ccc([N+](=O)[O-])cc1N	none
Cc1ccccc1Cn1cc(COC(=O)Nc2ccc(F)cc2)nn1	none (no result: NR3A LBD binder, NadD inh, FAS-TE inh)
COc1ccc(OC)c(/C=N/NC(=O)c2ccc3nc[nH]c3c2)c1	none
Nc1cccc(-c2nc3ccc(N)cc3s2)c1	none
COc1ccccc1N1CCN(c2ccc3c(c2)S(=O)(=O)c2cccc(C(=O)NCc4cccc(F)c4)c2C3=O)CC1	NadD inh 31, FAS-TE inh 64 (no result: NR3A LBD binder) | FAS-TE conf inactive | NadD conf inactive
CCCC[C@H](C(=O)N(CC)c1ccccc1)[C@@H](O)c1ccc(C(C)=O)cc1	none (no result: NR3A LBD binder, NadD inh, FAS-TE inh)
CCOc1ccc2nc(Cl)c(C3CC(c4ccco4)=NN3S(=O)(=O)c3ccccc3)cc2c1 (stereo unspecified)	NadD inh 36, FAS-TE inh 53 | FAS-TE conf inactive | NadD conf inactive
COc1ccccc1NC(=O)c1nnn(CC(=O)Nc2cc(C)cc(C)c2)c1N	none
Cc1ccccc1-n1c(SCC(=O)N/N=C/C=C/c2ccccc2[N+](=O)[O-])nc2ccccc2c1=O	NadD inh 33, FAS-TE inh 79 | FAS-TE conf inactive | NadD conf inactive
S=c1[nH]nc(Nc2cccc(Cl)c2)s1	none
Cc1ccc(S(=O)(=O)c2nnn3c2nc(N2CCN(c4ccccn4)CC2)c2ccccc23)cc1C	NadD inh 40, FAS-TE inh 53 | FAS-TE conf inactive | NadD conf inactive
S=C(Nc1cccc(Cl)c1)OC1CCC12CCC(c1ccccc1)CC2 (stereo unspecified)	none (no result: NR3A LBD binder, NadD inh, FAS-TE inh)
N#Cc1ccc(/C=C2\CC3(OC(=O)c4ccco4)CCCN2C3)cc1 (stereo unspecified)	none (no result: NR3A LBD binder, NadD inh, FAS-TE inh)
CN(C)c1cccc(/C=C2\CC3(OC(=O)c4ccccc4)CCCN2C3)c1 (stereo unspecified)	none (no result: NR3A LBD binder, NadD inh, FAS-TE inh)
O=C(c1cccs1)n1ccc2ccc(-c3ccc4ccn(C(=O)c5cccs5)c4c3)cc21	none (no result: NR3A LBD binder, NadD inh, FAS-TE inh)
COc1cc(/C=C2\SC(=O)N(Cc3ccc(F)cc3)C2=O)cc([N+](=O)[O-])c1O	NadD inh 38, FAS-TE inh 68 | FAS-TE conf inactive | NadD conf inactive
Cc1cc(C(=O)N/N=C/c2cc(Br)ccc2OC(=O)c2ccccc2)n[nH]1	none
COc1ccccc1-n1c(=O)c(C#N)c(-c2ccc([N+](=O)[O-])cc2)c2cc(C(=O)c3ccccc3O)cnc21	NadD inh 38, FAS-TE inh 89 | FAS-TE conf inactive | NadD conf inactive
COc1ccccc1-c1cc(C(=O)N/N=C/C=C/c2ccccc2[N+](=O)[O-])c2ccccc2n1	NadD inh 38, FAS-TE inh 63 | FAS-TE conf inactive | NadD conf inactive
Cc1nn(-c2ccc([N+](=O)[O-])cc2)c2c1C(c1cccc(Br)c1)N1C(=N2)C(=O)Nc2ccccc21 (stereo unspecified)	NadD inh 31, FAS-TE inh 70 | FAS-TE conf inactive | NadD conf inactive
O=S(=O)(Nc1cccc(-c2ccc(N3CCCCCC3)nn2)c1)c1cccc(F)c1	NadD inh 31, FAS-TE inh 61 | FAS-TE conf inactive | NadD conf inactive
C/C(=C/CCC(C)[C@H]1CC[C@@]2(C)C3=C(CC[C@]12C)[C@@]1(C)CCC(=O)C(C)(C)[C@@H]1CC3)C(=O)O (stereo partly specified)	NadD inh 45, FAS-TE inh 74 | FAS-TE conf inactive | NadD conf inactive
O=C(O)c1ccccc1C(=O)Nc1cc(-c2ccccc2)[nH]n1	none
Cc1ccc2c(c1)N(CCCC(=O)NCc1ccc(F)cc1)C(=O)CO2	none (no result: NR3A LBD binder, NadD inh, FAS-TE inh)
O=S(=O)(Nc1cccc(-c2ccc(N3CCCCCC3)nn2)c1)c1ccccc1Cl	NadD inh 50, FAS-TE inh 50 | FAS-TE conf inactive | NadD conf inactive
Cc1cccc(NC(=O)c2nc[nH]c2C(=O)NCCN(CCNC(=O)c2[nH]cnc2C(=O)Nc2cccc(C)c2)CCNC(=O)c2[nH]cnc2C(=O)Nc2cccc(C)c2)c1	NR3A LBD binder 14, NadD inh 42, FAS-TE inh 84 | FAS-TE conf inactive | NadD conf inactive
O=C(CSc1nc2nc3c(cc2c(=O)n1-c1ccccc1)CCCC3)Nc1cccc2ccccc12	NadD inh 41, FAS-TE inh 63 | FAS-TE conf inactive | NadD conf inactive
C[C@H](CO)N1C[C@H](C)[C@@H](CN(C)C(=O)Nc2ccc(-c3cccs3)cc2)OCc2cn(nn2)CCCC1=O	none (no result: NR3A LBD binder, NadD inh, FAS-TE inh)
O=C(Nc1ccc(Cl)cc1)c1nc[nH]c1C(=O)NCCN(CCNC(=O)c1[nH]cnc1C(=O)Nc1ccc(Cl)cc1)CCNC(=O)c1[nH]cnc1C(=O)Nc1ccc(Cl)cc1	NR3A LBD binder 19, NadD inh 57, FAS-TE inh 58 (no result: rCAG RNA binder) | FAS-TE conf inactive | NadD conf inactive
Cc1cccn2c(=O)c(/C=C(\C#N)S(=O)(=O)c3ccccc3)c(N3CCN(c4ccccc4)CC3)nc12	NadD inh 43, FAS-TE inh 66 | FAS-TE conf inactive | NadD conf inactive
C=CCCC1CN(Cc2ccc(OC)cc2)S(=O)(=O)c2c(cccc2Sc2ccc(OC)c(OC)c2)O1 (stereo unspecified)	none (no result: NR3A LBD binder, NadD inh, FAS-TE inh)
Cc1ccc(S(=O)(=O)N(C(=O)c2ccncc2)c2ccc3oc4c(c3c2)CCCC4)cc1[N+](=O)[O-]	NadD inh 35, FAS-TE inh 54 | FAS-TE conf inactive | NadD conf inactive
COc1cc(/C=C2\SC(=O)N(Cc3ccc(Cl)cc3)C2=O)cc([N+](=O)[O-])c1O	NadD inh 37, FAS-TE inh 72 | FAS-TE conf inactive | NadD conf inactive
COc1cc2c(cc1NC(=O)C(C)N1CCN(S(=O)(=O)c3ccccc3[N+](=O)[O-])CC1)oc1ccccc12 (stereo unspecified)	NadD inh 38, FAS-TE inh 54 | FAS-TE conf inactive | NadD conf inactive
COc1cccc(Cn2cc(COC(=O)N3CCOCC3)nn2)c1	none (no result: NR3A LBD binder, NadD inh, FAS-TE inh)
CCC1CCCCN1c1ccc([N+](=O)[O-])cc1/C=N/NC(=O)Cn1c2ccccc2c(=O)c2ccccc21 (stereo unspecified)	NadD inh 51, FAS-TE inh 60 | FAS-TE conf inactive | NadD conf inactive
CC(NC(=O)c1ccc(N(C)C)c([N+](=O)[O-])c1)c1ccc(-n2ccnc2)cc1 (stereo unspecified)	none
O=C1c2ccc(-c3ccc(Cl)c(C(F)(F)F)c3)cc2S(=O)(=O)c2cccc(C(=O)N3CCN(c4ccc(Cl)cn4)CC3)c21	NadD inh 55, FAS-TE inh 67 | FAS-TE conf inactive | NadD conf inactive
COC(=O)[C@H](C(C)C)N1Cc2nnn(Cc3ccc(C)cc3)c2-c2cc(F)ccc2S1(=O)=O	none (no result: NR3A LBD binder, NadD inh, FAS-TE inh)
